Most compounds without a hit are left out; they make up all but 3.7% or so of the library.
GLP-1R inv ag: qHTS of GLP-1 Receptor Inverse Agonists (Inhibition Mode); Glucagon-like peptide 1 receptor (Homo sapiens), P43220; HEK293 GLP-1R CRE-luciferase, luminescence, 24 h; GLP-1R form is constitutively active; Potency, µM (highest dose often 38.3 µM), for inactives: top-dose activity change, negative = inhibition, actives largely listed as inhibitors; 410,000 compounds, 1.6% hits; also: % is scaled to controls: 0 for no effect and ±100 for the full control effect; nearly all actives have a fitted effect of over 55% in size
Target sequence (P43220 whole entry, looked up): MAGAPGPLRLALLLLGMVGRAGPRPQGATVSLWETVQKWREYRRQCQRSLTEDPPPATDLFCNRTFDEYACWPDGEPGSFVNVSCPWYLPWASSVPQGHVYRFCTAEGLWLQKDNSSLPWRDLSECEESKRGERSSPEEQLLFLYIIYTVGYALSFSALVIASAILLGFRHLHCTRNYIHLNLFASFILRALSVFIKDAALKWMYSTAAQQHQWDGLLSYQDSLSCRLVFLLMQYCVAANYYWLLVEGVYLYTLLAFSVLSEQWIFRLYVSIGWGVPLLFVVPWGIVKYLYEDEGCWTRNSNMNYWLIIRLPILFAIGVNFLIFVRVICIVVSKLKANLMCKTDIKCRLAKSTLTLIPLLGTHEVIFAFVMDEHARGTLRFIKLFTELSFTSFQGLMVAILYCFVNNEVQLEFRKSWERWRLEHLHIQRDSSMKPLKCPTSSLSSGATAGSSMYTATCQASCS
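Readout was luciferase luminescence, measured 12 min after detection reagent at room temperature. Beforehand, GLP-1R reporter HEK293 cells had sat 12 h, then received compounds for 24 hr at 37 deg C.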
ATXN2 expr inh: Primary qHTS for Inhibitors of ATXN expression. Potency, µM (doses to about 57 µM), for inactives: top-dose activity change, negative = inhibition, usual class: inhibitors. 360,000 compounds, 0.72% hits. HEK-293 ATXN2-luciferase reporter, luminescence, 24 h. AID 1745845, 2022; also: % is scaled to controls: 0 for no effect and ±100 for the full control effect; nearly all actives have a fitted effect of over 55% in size
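ATXN2-luciferase reporter cells (luciferase flanked by upstream and downstream ATXN2 gene portions) were treated 24 h at 37 °C with compounds at up to 57 uM. SteadyGlo luminescence gave expression; GF-AFC fluorescence gave viability.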
GLP-1R agonist: qHTS of GLP-1 Receptor Agonists; Glucagon-like peptide 1 receptor (Homo sapiens), P43220; HEK293 GLP-1R CRE-luciferase, luminescence, 4-6 h; cells express a hypersensitive GLP-1R form; Potency, µM (highest dose often 45.6 µM), for the others: at the highest dose activation, most hits filed as activators; 380,000 compounds, 0.007% hits; AID 624172, 2012; also: % of control where 0% means no effect
S2 tox: Viability Counterscreen for Primary qHTS for Inhibitors of ATXN expression; S2 cells (HEK-293 line with an ATXN2-luciferase reporter) viability, CellTiter-Fluor protease fluorescence, 24 h; 400,000 compounds, 0.49% hits; Potency, µM (top dose mostly 56.7 µM), most hits filed as cytotoxic; AID 651635, 2014; also: nearly all actives have a fitted effect of over 40% in size
HepG2 tox: qHTS for Inhibitors of TGF-b: Cytotox Counterscreen; Potency, µM (highest dose often 46.1 µM), for the others: at the top dose activity change, negative = cytotoxicity, most hits filed as cytotoxic; 410,000 compounds, 0.76% hits; HepG2 CAGA-GFP viability, ATP luminescence, 18 h
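HepG2 CAGA-GFP cells (1000/well, DMEM with 1% FBS) received compound, then TGF-beta at 500 pg/mL final, and were incubated 18 hours at 37 degrees C. Viability was read by CellTiter-Glo luminescence. Media-only wells were set as complete cell-killing and DMSO as no toxicity.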
TGFb SMAD3 inh: qHTS for Inhibitors of TGF-b; Potency, µM (highest dose often 46.1 µM), inactives show at the highest dose activity, negative = inhibition, actives largely listed as inhibitors; AID 588855, 2011; HepG2 CAGA-GFP TGF-b/SMAD3 reporter, GFP fluorescence, 18 h; TGF-beta stimulated, 500 pg/mL final; 410,000 compounds, 1.2% hits; also: % is scaled to controls: 0 for no effect and ±100 for the full control effect; nearly all actives have a fitted effect of over 65% in size
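HEPG2 CAGA-GFP cells (1000/well, DMEM with 1% FBS) were pre-incubated 2 h at 37 degrees C, given compound by pin tool, then stimulated with TGF-beta at 500 pg/mL final for 18 h before per-cell GFP fluorescence imaging.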
* marks the source's active call; other numbers are inactive results; ! = repeats disagree; [ ] = remark or other dose. Calls follow the shape of the dose curve; as a rule, active = well fitted curve in the direction sought with a large enough effect; inconclusive = small, poorly fitted or top-dose-only effect, or another doubt; inactive = no such curve, though single readings can be large; an effect the other way counts as inactive or inconclusive. Potency is read from the fitted curve at half-maximal effect.

`CC1Cc2ccccc2N1S(=O)(=O)c1nnc(NC(=O)c2ccccc2)s1` (stereo not drawn) gave GLP-1R inv ag inconclusive, ATXN2 expr inh -17%, S2 tox inconclusive, HepG2 tox -29% and TGFb SMAD3 inh 14µM*.
CCOC(=O)CNC(=S)N(Cc1cccs1)C1CCCCC1 was read as GLP-1R inv ag inconclusive, ATXN2 expr inh 0%, GLP-1R agonist 4%, S2 tox inactive, HepG2 tox 27% and TGFb SMAD3 inh 6%.
`CCOc1cc(/C=N\Nc2nc(Nc3ccccc3)nc(N3CCOCC3)n2)ccc1OC(=O)c1ccco1` gave GLP-1R inv ag 7.1µM*, ATXN2 expr inh 10%, GLP-1R agonist -9%, S2 tox inactive, HepG2 tox -36% and TGFb SMAD3 inh 5%.
Cc1ccc(NC(=O)CN(C)C(=O)c2ccccc2Cc2ccccc2)cc1 was read as GLP-1R inv ag 10µM*, ATXN2 expr inh -1%, GLP-1R agonist 7%, S2 tox inactive, HepG2 tox -14% and TGFb SMAD3 inh -11%.
Screening CC1CCCN(c2ccc3nc4ccccc4c(=O)n3n2)C1 (stereo not drawn) returned GLP-1R inv ag 5µM*, ATXN2 expr inh inconclusive, GLP-1R agonist -3%, S2 tox inactive, HepG2 tox -53% and TGFb SMAD3 inh inconclusive.
Screening Cc1ccccc1-n1sc2cc(F)ccc2c1=O returned GLP-1R inv ag inconclusive, ATXN2 expr inh inconclusive, GLP-1R agonist 4%, S2 tox inconclusive, HepG2 tox -40% and TGFb SMAD3 inh inconclusive.
Screening CCN[C@@H]1C[C@H](N)[C@@H](OC2OC(CN)=CCC2N)[C@H](O)[C@H]1O[C@H]1OC[C@](C)(O)[C@H](NC)[C@H]1O (stereo partly drawn) returned ATXN2 expr inh -2%[0.709 µM] and S2 tox inactive[0.575 µM].
COc1ccc(C)cc1NC(=O)C(Cc1ccccc1)NS(=O)(=O)c1ccc(Br)s1 (stereo not drawn) was read as GLP-1R inv ag inconclusive, HepG2 tox -60% and TGFb SMAD3 inh -12%.
O=C(/C=C/c1ccc(Br)cc1)N1CCN(c2cccc(C(F)(F)F)c2)CC1 was read as GLP-1R inv ag 10µM*, ATXN2 expr inh inconclusive, GLP-1R agonist -2%, S2 tox inconclusive, HepG2 tox -37% and TGFb SMAD3 inh inconclusive.
COCCCN(Cc1ccco1)C(=O)c1cc2c(s1)-c1ccccc1OC2 was read as GLP-1R inv ag inconclusive, ATXN2 expr inh inconclusive, GLP-1R agonist 19%, S2 tox inactive, HepG2 tox -33% and TGFb SMAD3 inh inconclusive.
`CCCN1C(=O)c2ccccc2NC1c1ccc(Cl)c(Cl)c1` (stereo not drawn) gave GLP-1R inv ag 11µM*, GLP-1R agonist 3%, S2 tox inconclusive, HepG2 tox -2% and TGFb SMAD3 inh 1%.
For C[C@H](CO)N1C[C@H](C)[C@@H](CN(C)Cc2ccccc2)Oc2c(NC(=O)Cc3ccccc3)cccc2C1=O the results were GLP-1R inv ag inconclusive, ATXN2 expr inh inconclusive, GLP-1R agonist 16%, S2 tox inconclusive, HepG2 tox -33% and TGFb SMAD3 inh inconclusive.
CC(C)(C)S(=O)N1Cc2cc(C(=O)NCc3ccc(Oc4ccccc4)cc3)nc(-c3cccc(-c4cc5ccccc5o4)c3)c2[C@H]1CCO (stereo partly drawn) was read as GLP-1R inv ag inconclusive, ATXN2 expr inh inconclusive, GLP-1R agonist -2%, HepG2 tox -95% and TGFb SMAD3 inh inconclusive.
For CN1CCN(C(=S)c2cn(Cc3ccc(F)cc3)c3ccccc23)CC1 the results were GLP-1R inv ag 10µM*, GLP-1R agonist 10%, S2 tox inconclusive, HepG2 tox -24% and TGFb SMAD3 inh -21%.
For O=c1c2ccccc2sn1-c1ccccc1F the results were GLP-1R inv ag 14µM*, ATXN2 expr inh inconclusive, GLP-1R agonist -5%, S2 tox 20µM*, HepG2 tox -87% and TGFb SMAD3 inh inconclusive.
Screening Cc1cc(C(C)(C)C)ccc1OCCOCCN1CCCC1 returned GLP-1R inv ag 13µM*, ATXN2 expr inh -16%, GLP-1R agonist 2%, S2 tox inactive, HepG2 tox -27% and TGFb SMAD3 inh -2%.
COc1cccc(CNCCSc2nnnn2C)c1OCc1ccc(Cl)cc1 was read as GLP-1R inv ag inconclusive, ATXN2 expr inh inconclusive, GLP-1R agonist -2%, S2 tox inactive, HepG2 tox 0% and TGFb SMAD3 inh 18µM*.
`Cc1nn2cc(-c3ccc(OC(C)C)cc3)nc2s1` gave GLP-1R inv ag inconclusive, ATXN2 expr inh 0%, S2 tox inactive, HepG2 tox -37% and TGFb SMAD3 inh -20%.
For O=S(=O)(O)c1ccc(N=Nc2ccccc2)cc1 the results were GLP-1R inv ag 12%, ATXN2 expr inh 3%, GLP-1R agonist 11%, S2 tox inactive, HepG2 tox -20% and TGFb SMAD3 inh -8%.
Cc1cccc(N(C(=O)C(F)(F)F)C(C(=O)NC2CCCCC2)c2cccs2)c1 (stereo not drawn) was read as GLP-1R inv ag 0%, ATXN2 expr inh -1%, GLP-1R agonist -3%, S2 tox inactive, HepG2 tox -16% and TGFb SMAD3 inh -4%.
Cc1cc(=O)c2c(O)c3c(O)cc(=O)c4c3c3c(cc(O)c1c23)C(C)(C)C=4O was read as ATXN2 expr inh 27µM*!, GLP-1R agonist -1% and S2 tox inactive.
For O=C(NCc1ccc(Cl)cc1)c1cc2ccc3cccnc3c2[nH]1 the results were GLP-1R inv ag -4%, HepG2 tox -17% and TGFb SMAD3 inh -4%.
For Cc1ccc(C(OCC(O)CNC(CO)C(O)c2ccc([N+](=O)[O-])cc2)c2ccccc2)cc1 (stereo not drawn) the results were GLP-1R inv ag 8.9µM*, ATXN2 expr inh -38%, GLP-1R agonist 21%, S2 tox inconclusive, HepG2 tox -169% and TGFb SMAD3 inh inconclusive.
For CC[C@@]1(O)C(=O)OCc2c1cc1n(c2=O)Cc2c-1nc1ccccc1c2/C=N/OC(C)(C)C the results were ATXN2 expr inh 0.0005µM* and S2 tox inactive.
Screening OCC1(Cc2ccc(Cl)cc2)CCN(Cc2ccc3nsnc3c2)CC1 returned GLP-1R inv ag inconclusive, ATXN2 expr inh -25%, GLP-1R agonist 15%, S2 tox inactive, HepG2 tox -22% and TGFb SMAD3 inh 3%.

Source: PubChem BioAssay (National Center for Advancing Translational Sciences (NCATS))
